Laboratory results from PubChem BioAssay AID1159580 (chemical genetic matrix, 2015).
Screen size: about 5,500 compounds; about 2,000 (36%) were called active. Another 18% or so got no clear call; they are omitted. Rule as the data show it: active = normalized growth mostly below about 0.91 (no sharp cut-off); inconclusive = no clear call, values can overlap the other calls; inactive = mostly above about 0.92. The list shows a part of the results.

Assay: chemical genetic growth profiling, strain panel (AID 1159580);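 also: tested at 20 µM; growth read once vehicle control cultures reached saturation at 30 °C; 1 = growth at the plate median or of vehicle wells; lower values mean less growth of the strain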
Conditions: growth OD
[1] = S. cerevisiae deletion strains, locus YAR019C, strain CDC15, hits give low values
[2] = S. cerevisiae deletion strains, locus YBL105C, strain PKC1, hits give low values
[3] = S. cerevisiae deletion strains, locus YBR135W, strain CKS1, hits give low values
[4] = S. cerevisiae deletion strains, locus YBR136W, strain MEC1, hits give low values
[5] = S. cerevisiae deletion strains, locus YBR160W, strain CDC28, hits give low values
[6] = S. cerevisiae deletion strains, locus YDL017W, strain CDC7, hits give low values
[7] = S. cerevisiae deletion strains, locus YDL028C, strain MPS1, hits give low values
[8] = S. cerevisiae deletion strains, locus YDL101C, strain DUN1, hits give low values
[9] = S. cerevisiae deletion strains, locus YDL108W, strain KIN28, hits give low values
[10] = S. cerevisiae deletion strains, locus YDL132W, strain cdc53, hits give low values
[11] = S. cerevisiae deletion strains, locus YDL214C, strain PRR2, hits give low values
[12] = S. cerevisiae deletion strains, locus YDR052C, strain DBF4, hits give low values
[13] = S. cerevisiae deletion strains, locus YDR054C, strain cdc34, hits give low values
[14] = S. cerevisiae deletion strains, locus YDR226W, strain ADK1, hits give low values
[15] = S. cerevisiae deletion strains, locus YDR477W, strain SNF1, hits give low values
[16] = S. cerevisiae deletion strains, locus YER123W, strain YCK3, hits give low values
[17] = S. cerevisiae deletion strains, locus YER133W, strain GLC7, hits give low values
[18] = S. cerevisiae deletion strains, locus YFL009W, strain cdc4, hits give low values
[19] = S. cerevisiae deletion strains, locus YFL029C, strain CAK1, hits give low values
[20] = S. cerevisiae deletion strains, locus YFR003C, strain YPI1, hits give low values
[21] = S. cerevisiae deletion strains, locus YFR019W, strain FAB1, hits give low values
[22] = S. cerevisiae deletion strains, locus YFR028C, strain CDC14, hits give low values
[23] = S. cerevisiae deletion strains, locus YGR040W, strain KSS1, hits give low values
[24] = S. cerevisiae deletion strains, locus YGR052W, strain FMP48, hits give low values
[25] = S. cerevisiae deletion strains, locus YGR092W, strain DBF2, hits give low values
[26] = S. cerevisiae deletion strains, locus YHR030C, strain SLT2, hits give low values
[27] = S. cerevisiae deletion strains, locus YHR079C, strain IRE1, hits give low values
[28] = S. cerevisiae deletion strains, locus YHR082C, strain KSP1, hits give low values
[29] = S. cerevisiae deletion strains, locus YHR205W, strain SCH9, hits give low values
[30] = S. cerevisiae deletion strains, locus YIL147C, strain SLN1, hits give low values
[31] = S. cerevisiae deletion strains, locus YJL095W, strain BCK1, hits give low values
[32] = S. cerevisiae deletion strains, locus YJL157C, strain FAR1, hits give low values
[33] = S. cerevisiae deletion strains, locus YJR016C, strain ILV3, hits give low values
[34] = S. cerevisiae deletion strains, locus YJR066W, strain TOR1 (second series), hits give low values
[35] = S. cerevisiae deletion strains, locus YJR066W, strain TOR1, hits give low values
[36] = S. cerevisiae deletion strains, locus YKL048C, strain ELM1, hits give low values
[37] = S. cerevisiae deletion strains, locus YKL067W, strain YNK1, hits give low values
[38] = S. cerevisiae deletion strains, locus YKL101W, strain HSL1, hits give low values
[39] = S. cerevisiae deletion strains, locus YKL193C, strain SDS22, hits give low values
[40] = S. cerevisiae deletion strains, locus YKL203C, strain TOR2, hits give low values
[41] = S. cerevisiae deletion strains, locus YLR113W, strain HOG1, hits give low values
[42] = S. cerevisiae deletion strains, locus YLR133W, strain CKI1, hits give low values
[43] = S. cerevisiae deletion strains, locus YLR403W, strain SFP1, hits give low values
[44] = S. cerevisiae deletion strains, locus YML070W, strain DAK1, hits give low values
[45] = S. cerevisiae deletion strains, locus YMR001C, strain CDC5, hits give low values
[46] = S. cerevisiae deletion strains, locus YMR205C, strain PFK2 (second series), hits give low values
[47] = S. cerevisiae deletion strains, locus YMR277W, strain FCP1, hits give low values
[48] = S. cerevisiae deletion strains, locus YNL006W, strain LST8, hits give low values
[49] = S. cerevisiae deletion strains, locus YNL020C, strain ARK1, hits give low values
[50] = S. cerevisiae deletion strains, locus YNL161W, strain CBK1, hits give low values
[51] = S. cerevisiae deletion strains, locus YNL183C, strain NPR1, hits give low values
[52] = S. cerevisiae deletion strains, locus YNL207W, strain RIO2, hits give low values
[53] = S. cerevisiae deletion strains, locus YNL222W, strain SSU72, hits give low values
[54] = S. cerevisiae deletion strains, locus YNL307C, strain MCK1 (second series), hits give low values
[55] = S. cerevisiae deletion strains, locus YOL078W, strain AVO1, hits give low values
[56] = S. cerevisiae deletion strains, locus YOL136C, strain PFK27, hits give low values
[57] = S. cerevisiae deletion strains, locus YOR061W, strain CKA2, hits give low values
[58] = S. cerevisiae deletion strains, locus YOR119C, strain RIO1, hits give low values
[59] = S. cerevisiae deletion strains, locus YOR231W, strain MKK1, hits give low values
[60] = S. cerevisiae deletion strains, locus YOR329C, strain SCD5, hits give low values
[61] = S. cerevisiae deletion strains, locus YPL031C, strain PHO85, hits give low values
[62] = S. cerevisiae deletion strains, locus YPL153C, strain RAD53, hits give low values
[63] = S. cerevisiae deletion strains, locus YPL204W, strain HRR25, hits give low values
[64] = S. cerevisiae deletion strains, locus YPL209C, strain IPL1, hits give low values
[65] = S. cerevisiae deletion strains, locus YPL256C, strain CLN2, hits give low values
[66] = S. cerevisiae deletion strains, locus YPR025C, strain CCL1, hits give low values
[67] = S. cerevisiae deletion strains, locus YPR106W, strain ISR1, hits give low values
[68] = S. cerevisiae deletion strains, locus YPR111W, strain DBF20, hits give low values
[69] = S. cerevisiae deletion strains, strain NNK1, hits give low values
[70] = S. cerevisiae deletion strains, strain TSCII, hits give low values

Measured: normalized growth

O=C1Nc2ccccc2/C1=N/N=C\c1ccccc1Cl
active: [26] 0.83 | [41] 0.708
inactive: [1] 0.975 | [2] 0.967 | [3] 0.986 | [4] 0.966 | [5] 0.972 | [6] 0.97 | [7] 0.97 | [8] 0.97 | [9] 0.969 | [10] 0.977 | [11] 0.92 | [12] 0.968 | [13] 0.97 | [14] 0.987 | [15] 0.909 | [16] 0.85 | [17] 0.928 | [18] 0.978 | [19] 0.982 | [20] 0.966 | [21] 0.935 | [22] 0.987 | [23] 0.903 | [24] 0.838 | [25] 0.867 | [27] 0.906 | [28] 0.918 | [29] 0.858 | [30] 0.973 | [31] 0.798 | S. cerevisiae deletion strains, locus YJL128C, strain PBS2, hits give low values 0.925 | [32] 0.928 | [33] 0.986 | [34] 0.916 | [35] 0.9 | [36] 0.901 | [37] 0.896 | [38] 0.893 | [39] 0.971 | [40] 0.954 | [42] 0.916 | [43] 0.902 | [44] 0.897 | [45] 0.976 | [46] 0.887 | [47] 0.972 | [48] 0.974 | [49] 0.896 | [50] 0.976 | [51] 0.841 | [52] 0.974 | [53] 0.979 | [54] 0.855 | [55] 0.968 | [56] 0.904 | [57] 0.888 | [58] 0.93 | [59] 0.823 | [60] 0.965 | [61] 0.877 | [62] 0.915 | [63] 0.888 | [64] 0.977 | [65] 0.907 | [66] 0.97 | [67] 0.97 | [68] 0.963 | [69] 0.967 | [70] 0.976

O=C1Nc2ccccc2/C1=N/N=C\c1cc(Br)cc(Br)c1O
inactive: [1] 0.947 | [2] 0.959 | [3] 0.964 | [4] 0.955 | [5] 0.959 | [6] 0.957 | [7] 0.95 | [8] 0.946 | [9] 0.957 | [10] 0.944 | [12] 0.944 | [13] 0.916 | [14] 0.951 | [18] 0.945 | [19] 0.949 | [20] 0.947 | [22] 0.964 | [30] 0.948 | [33] 0.969 | [39] 0.937 | [45] 0.945 | [47] 0.959 | [50] 0.943 | [52] 0.957 | [53] 0.96 | [55] 0.937 | [60] 0.937 | [64] 0.967 | [66] 0.959 | [67] 0.943 | [68] 0.933 | [70] 0.951
active: [11] 0.231 | [15] 0.246 | [16] 0.233 | [17] 0.249 | [21] 0.396 | [23] 0.278 | [24] 0.132 | [25] 0.121 | [26] 0.128 | [27] 0.132 | [28] 0.124 | [29] 0.0116 | [31] 0.112 | [32] 0.147 | [34] 0.393 | [35] 0.114 | [36] 0.303 | [37] 0.194 | [38] 0.225 | [40] 0.209 | [41] 0.331 | [42] 0.134 | [43] 0.0728 | [44] 0.259 | [46] 0.204 | [48] 0.764 | [49] 0.114 | [51] 0.128 | [54] 0.128 | [56] 0.198 | [57] 0.105 | [58] 0.184 | [59] 0.139 | [61] 0.203 | [62] 0.196 | [63] 0.199 | [65] 0.313 | [69] 0.34

O=C1NC(c2ccccc2Cl)Nc2ccccc21 (centres undefined)
inactive: S. cerevisiae deletion strains, locus YAL013W, strain DEP1, hits give low values 0.997 | S. cerevisiae deletion strains, locus YBR229C, strain ROT2, hits give low values 1 | S. cerevisiae deletion strains, locus YCL061C, strain MRC1, hits give low values 0.992 | [8] 1.01 | S. cerevisiae deletion strains, locus YDL134C, strain PPH21, hits give low values 1.01 | S. cerevisiae deletion strains, locus YDR150W, strain NUM1, hits give low values 0.998 | S. cerevisiae deletion strains, locus YEL061C, strain CIN8, hits give low values 0.981 | S. cerevisiae deletion strains, locus YGR078C, strain PAC10, hits give low values 0.997 | [26] 1.04 | S. cerevisiae deletion strains, locus YHR087W, strain rtc3, hits give low values 0.998 | S. cerevisiae deletion strains, locus YJL187C, strain SWE1, hits give low values 0.993 | S. cerevisiae deletion strains, locus YJR043C, strain POL32, hits give low values 1.02 | S. cerevisiae deletion strains, locus YJR075W, strain HOC1, hits give low values 0.97 | S. cerevisiae deletion strains, locus YLR039C, strain RIC1, hits give low values 0.973 | S. cerevisiae deletion strains, locus YLR058C, strain SHM2 (second series), hits give low values 1 | S. cerevisiae deletion strains, locus YLR085C, strain ARP6, hits give low values 0.951 | S. cerevisiae deletion strains, locus YLR262C, strain YPT6, hits give low values 0.977 | S. cerevisiae deletion strains, locus YML094W, strain GIM5, hits give low values 0.989 | S. cerevisiae deletion strains, locus YMR219W, strain ESC1, hits give low values 1 | S. cerevisiae deletion strains, locus YMR263W, strain SAP30, hits give low values 1.01 | S. cerevisiae deletion strains, locus YNL153C, strain GIM3, hits give low values 1 | S. cerevisiae deletion strains, locus YNL298W, strain CLA4 (second series), hits give low values 0.997 | S. cerevisiae deletion strains, locus YNL322C, strain KRE1, hits give low values 0.99 | S. cerevisiae deletion strains, locus YNR030W, strain Alg12, hits give low values 0.984 | S. cerevisiae deletion strains, locus YPL055C, strain LGE1, hits give low values 1.03 | S. cerevisiae deletion strains, locus YPL241C, strain CIN2, hits give low values 0.981 | S. cerevisiae deletion strains, locus YPR135W, strain CTF4, hits give low values 1.05 | S. cerevisiae strains, strain wild type, hits give low values 1.01
